In the supplement of paper PMC9694430:

Key:
Assay in all cases: thermal shift delta Tm vs DMSO control; higher = stronger stabilization (binding)
Conditions in all cases: 12.5 µM; protein concentration 2 µM
LOC_OS02G45750-cb003 = test system: LOC_OS02G45750-cb003
In short: (§1)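 The melting temperature shift given here is a triplicate mean, measured against protein that received only DMSO. Melting temperatures came from Boltzmann fits of differential scanning fluorimetry data on E. coli-expressed, purified rice kinase domain constructs. Each 19.5 μl well contained 2 μM kinase, 100 mM potassium phosphate pH 7.5, 150 mM NaCl, 10% glycerol, 5 × SYPRO Orange and compound in DMSO. Plates were scanned from 25°C to 95°C at 0.05°C/s.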

LOC_OS02G54510-cb004 = test system: LOC_OS02G54510-cb004
In short: as §1

LOC_OS03G04050-cb001 = test system: LOC_OS03G04050-cb001
In short: as §1

LOC_OS03G12390-cb001 = test system: LOC_OS03G12390-cb001
In short: as §1

LOC_OS03G27990-cb004 = test system: LOC_OS03G27990-cb004
In short: as §1

LOC_OS03G50450-cb001 = test system: LOC_OS03G50450-cb001
In short: as §1

LOC_OS03G50810-cb003 = test system: LOC_OS03G50810-cb003
In short: as §1

LOC_OS04G35114-cb001 = test system: LOC_OS04G35114-cb001
In short: as §1

LOC_OS04G38480-cb003 = test system: T1, LOC_OS04G38480-cb003
T1 sequence (whole entry): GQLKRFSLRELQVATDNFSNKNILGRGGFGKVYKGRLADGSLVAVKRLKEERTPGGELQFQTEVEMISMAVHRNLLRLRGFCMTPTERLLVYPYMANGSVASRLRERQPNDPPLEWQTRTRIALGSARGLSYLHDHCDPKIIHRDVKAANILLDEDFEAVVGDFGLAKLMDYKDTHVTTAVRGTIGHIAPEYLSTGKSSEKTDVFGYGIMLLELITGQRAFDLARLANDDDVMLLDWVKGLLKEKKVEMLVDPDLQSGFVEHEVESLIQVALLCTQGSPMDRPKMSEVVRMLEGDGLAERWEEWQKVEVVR
In short: as §1

LOC_OS04G41100-cb001 = test system: T2, LOC_OS04G41100-cb001
T2 sequence (whole entry): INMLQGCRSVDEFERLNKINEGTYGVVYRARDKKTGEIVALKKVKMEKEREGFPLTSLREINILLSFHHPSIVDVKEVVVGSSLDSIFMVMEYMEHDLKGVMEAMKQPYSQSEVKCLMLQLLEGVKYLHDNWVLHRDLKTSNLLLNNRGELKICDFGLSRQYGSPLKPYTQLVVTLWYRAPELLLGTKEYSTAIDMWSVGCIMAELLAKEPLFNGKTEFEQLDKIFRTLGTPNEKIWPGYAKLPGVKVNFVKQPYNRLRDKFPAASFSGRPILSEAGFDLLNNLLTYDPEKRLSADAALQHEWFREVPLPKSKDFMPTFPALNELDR
In short: as §1

LOC_OS04G57630-cb004 = test system: LOC_OS04G57630-cb004
In short: as §1

LOC_OS05G07850-cb002 = test system: LOC_OS05G07850-cb002
In short: as §1

LOC_OS05G16824-cb004 = test system: LOC_OS05G16824-cb004
In short: as §1

LOC_OS05G28520-cb001 = test system: LOC_OS05G28520-cb001
In short: as §1

LOC_OS05G30820-cb001 = test system: LOC_OS05G30820-cb001
In short: as §1

LOC_OS05G43570-cb004 = test system: LOC_OS05G43570-cb004
In short: as §1

LOC_OS06G16330-cb003 = test system: LOC_OS06G16330-cb003
In short: as §1

LOC_OS06G22820-cb001 = test system: T3, LOC_OS06G22820-cb001
T3 sequence (whole entry): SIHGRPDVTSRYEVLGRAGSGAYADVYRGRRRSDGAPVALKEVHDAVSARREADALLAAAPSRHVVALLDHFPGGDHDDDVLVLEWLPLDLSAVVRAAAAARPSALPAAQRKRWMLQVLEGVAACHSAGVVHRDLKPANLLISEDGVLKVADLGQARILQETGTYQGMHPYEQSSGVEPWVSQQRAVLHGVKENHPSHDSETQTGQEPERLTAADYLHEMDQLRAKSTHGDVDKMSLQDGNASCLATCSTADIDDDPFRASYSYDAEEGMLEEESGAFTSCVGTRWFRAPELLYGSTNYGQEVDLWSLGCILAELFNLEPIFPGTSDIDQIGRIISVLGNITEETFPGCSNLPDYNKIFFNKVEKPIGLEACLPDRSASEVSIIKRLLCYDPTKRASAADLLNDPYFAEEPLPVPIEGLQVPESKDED
In short: as §1

LOC_OS07G06570-cb004 = test system: LOC_OS07G06570-cb004
In short: as §1

LOC_OS07G07230-cb001 = test system: LOC_OS07G07230-cb001
In short: as §1

Chain of LOC_OS06G16330-cb003 (as listed by the source): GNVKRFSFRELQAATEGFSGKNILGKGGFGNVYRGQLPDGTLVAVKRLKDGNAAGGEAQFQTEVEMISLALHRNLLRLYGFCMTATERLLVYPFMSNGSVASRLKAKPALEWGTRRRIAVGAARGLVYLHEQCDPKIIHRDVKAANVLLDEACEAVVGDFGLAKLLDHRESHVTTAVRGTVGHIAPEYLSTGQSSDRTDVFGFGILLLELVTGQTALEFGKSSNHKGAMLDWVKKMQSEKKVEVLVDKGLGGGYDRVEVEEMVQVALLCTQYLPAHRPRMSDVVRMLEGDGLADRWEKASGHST

Row | Compound | thermal shift delta Tm (LOC_OS02G45750-cb003) [°C] | thermal shift delta Tm (LOC_OS02G54510-cb004) [°C] | thermal shift delta Tm (LOC_OS03G04050-cb001) [°C] | thermal shift delta Tm (LOC_OS03G12390-cb001) [°C] | thermal shift delta Tm (LOC_OS03G27990-cb004) [°C] | thermal shift delta Tm (LOC_OS03G50450-cb001) [°C] | thermal shift delta Tm (LOC_OS03G50810-cb003) [°C] | thermal shift delta Tm (LOC_OS04G35114-cb001) [°C] | thermal shift delta Tm (LOC_OS04G38480-cb003) [°C] | thermal shift delta Tm (LOC_OS04G41100-cb001) [°C] | thermal shift delta Tm (LOC_OS04G57630-cb004) [°C] | thermal shift delta Tm (LOC_OS05G07850-cb002) [°C] | thermal shift delta Tm (LOC_OS05G16824-cb004) [°C] | thermal shift delta Tm (LOC_OS05G28520-cb001) [°C] | thermal shift delta Tm (LOC_OS05G30820-cb001) [°C] | thermal shift delta Tm (LOC_OS05G43570-cb004) [°C] | thermal shift delta Tm (LOC_OS06G16330-cb003) [°C] | thermal shift delta Tm (LOC_OS06G22820-cb001) [°C] | thermal shift delta Tm (LOC_OS07G06570-cb004) [°C] | thermal shift delta Tm (LOC_OS07G07230-cb001) [°C]
1 | O=c1cc(N2CCOCC2)oc2c1ccc1ccccc12 | 0.57 | 0.45 | 0.58 | 1.07 | 0.27 | 0.43 | 0.29 | 0.64 | 2.01 | 0.31 | 0.45 | 0.96 | 1.86 | 0.42 | 0.43 | 0.67 | -3.55 | 0.23 | 0.63 | 0.36
2 | CC1(C)CNc2cc(NC(=O)c3cccnc3NCc3ccncc3)ccc21 [Motesanib Diphosphate (AMG-706)] | -0.06 | 1.49 | 0.4 | -0.39 | 0.2 | -0.1 | 0.3 | 0.51 | 0.65 | 0.6 | -0.11 | 0.52 | -3.02 | 0.68 | 0.49 | 0.21 | -0.19 | 0.37 | 0.75 | 0.81
3 | O=C(O)c1ccc(Nc2ncc3c(n2)-c2ccc(Cl)cc2C(c2c(F)cccc2F)=NC3)cc1 | 0.27 | 1.01 | 0.54 | -0.49 | 0.21 | 0.06 | 0.12 | 0.54 | 0.01 | 0.55 | -0.29 | 4.66 | -1.88 | 0.62 | 0.22 | 0.24 | -0.12 | 0.97 | 0.4 | 0.33
4 | CN(C[C@@H]1COCCO1)S(=O)(=O)Nc1ccc2ccc3ncc(-c4cnn(C)c4)cc3c(=O)c2c1 | 9.61 | 0.42 | 0.37 | 0.09 | 1.72 | 0.44 | 3.78 | 7.88 | 2.89 | 0.3 | 4.12 | 10.5 | 7.72 | 0.77 | 1.85 | 0.41 | 7.23 | 0.65 | 1.07 | 0.63
5 | CC(C)(C)S(=O)(=O)c1ccc2nccc(Nc3n[nH]c4ccc(F)cc34)c2c1 | 0.81 | 0.59 | 0.15 | 0.75 | 0.12 | -0.21 | 0.11 | 3.68 | 0.32 | 0.12 | 0.34 | 2.55 | -0.25 | -0.33 | 0.52 | 0.22 | 0.6 | 0.36 | 0.6 | 0.92
6 | CN(C)C/C=C/C(=O)Nc1ccc(C(=O)Nc2cccc(Nc3ncc(Cl)c(-c4c[nH]c5ccccc45)n3)c2)cc1 | 6.63 | 2.87 | 0.82 | 10.8 | 4.72 | 5.94 | 5.98 | 1.96 | 4.69 | 1.76 | 2.1 | 11.2 | 11.9 | 4.57 | 5.85 | 1.59 | 11.2 | 0.86 | 1.53 | 0.68
7 | COc1cc(OC)cc(-c2cc3cnc(N)nc3nc2NC(=O)NC(C)(C)C)c1 | 0.88 | 0.19 | 0.34 | 0.31 | 0.16 | 0.18 | 0.24 | 0 | 0.52 | 0.39 | 0.07 | 1.66 | -1.45 | -0.04 | 0.11 | 0.05 | -0.44 | 0.29 | 1.06 | 1
8 | CCn1c(-c2nonc2N)nc2c(C#CC(C)(C)O)ncc(OC[C@H]3CCCNC3)c21 | 0.16 | -0.17 | 0.51 | -0.08 | 0.32 | 0.05 | 0.05 | 0.41 | 0.66 | 1.1 | 0.06 | 0.29 | -1.28 | 0.27 | 0.49 | 1.47 | -0.37 | 0.88 | 0.7 | 0.32
9 | c1cc(-c2cnn3cc(-c4ccc(OCCN5CCCCC5)cc4)cnc23)ccn1 [Dorsomorphin 2HCl] | 15.2 | 0.73 | 0.67 | 1.8 | 9.39 | 1.81 | 7.51 | 9.17 | 3.72 | 3.16 | 6.96 | 9.81 | 12.6 | 3.18 | 1.22 | 0.81 | 8.76 | 0.18 | 1.04 | 1.17
10 | Cc1c[nH]c(/C=C2\C(=O)Nc3ccccc32)c1CCC(=O)O | 2.76 | 0.94 | 0.06 | 8 | 0.79 | 4.67 | 2.36 | 8.73 | 3.46 | 0.43 | 0.5 | 6.66 | 7.29 | 0.67 | 2.14 | 0.11 | 9.94 | 0.18 | 0.84 | 0.79
11 | CNCc1ccc(-c2cc(-c3nc(-c4ccc(S(=O)(=O)C(C)C)cc4)cnc3N)on2)cc1 | 2.46 | 0.28 | 0.32 | 0.54 | 0.33 | 0.34 | 0.97 | 4.33 | 1 | 0.22 | 0.75 | 6.99 | -0.05 | 0.89 | 0.64 | 0.33 | 0.7 | 0.87 | 1.23 | 0.32
12 | O=C(NC(NC(=S)Nc1ccc(F)c([N+](=O)[O-])c1)C(Cl)(Cl)Cl)C(c1ccccc1)c1ccccc1 (stereo not given) | 0.8 | 1.3 | 1.21 | 1.23 | 0.49 | 0.84 | 1.45 | 1.31 | 3.23 | 0.88 | 1.38 | 8.68 | 0.69 | 1.84 | 1.61 | 2.15 | 0.69 | 1.79 | 1.83 | 0.79
13 | N#C/C(=C(/N)Sc1ccc(N)cc1)c1ccccc1C(F)(F)F | -0.09 | 0.03 | 0.54 | -0.46 | 0.47 | -0.3 | -0.02 | 0.28 | 0.37 | 0.78 | -0.02 | -0.43 | -2.13 | 0.13 | 0.55 | -0.02 | -0.1 | 0.8 | 0.09 | 0.16
